Experimental data from ChEMBL document CHEMBL1961873, “Compounds: GSK PKIS; Assays: Nanosyn kinase panel” (2012).

Key:
[1] = molecular target: Tyrosine-protein kinase SYK (Homo sapiens) (UniProt P43405); conditions: at 1 µM
[2] = molecular target: T1, Tyrosine-protein kinase Tec (Homo sapiens) (UniProt P42680); conditions: at 0.1 µM
T1 sequence (whole entry): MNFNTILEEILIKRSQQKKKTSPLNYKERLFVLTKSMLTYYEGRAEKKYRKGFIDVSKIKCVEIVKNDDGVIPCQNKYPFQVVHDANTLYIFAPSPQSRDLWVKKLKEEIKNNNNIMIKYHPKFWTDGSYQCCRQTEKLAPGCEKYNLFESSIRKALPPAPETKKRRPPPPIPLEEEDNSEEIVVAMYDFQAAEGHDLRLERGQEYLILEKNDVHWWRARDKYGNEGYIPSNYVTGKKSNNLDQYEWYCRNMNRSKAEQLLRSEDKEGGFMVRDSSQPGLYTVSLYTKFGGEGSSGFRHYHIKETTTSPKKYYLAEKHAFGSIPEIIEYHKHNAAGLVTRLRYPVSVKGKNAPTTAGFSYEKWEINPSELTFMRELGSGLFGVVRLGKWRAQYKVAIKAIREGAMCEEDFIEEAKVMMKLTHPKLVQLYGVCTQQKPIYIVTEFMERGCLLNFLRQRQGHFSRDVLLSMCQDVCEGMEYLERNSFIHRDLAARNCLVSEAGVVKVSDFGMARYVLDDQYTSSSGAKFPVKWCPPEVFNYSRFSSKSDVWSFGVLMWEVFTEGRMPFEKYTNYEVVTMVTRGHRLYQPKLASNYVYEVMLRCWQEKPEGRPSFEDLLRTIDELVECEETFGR

[3] = molecular target: T1, Tyrosine-protein kinase Tec (Homo sapiens); conditions: at 1 µM
[4] = molecular target: Angiopoietin-1 receptor (Homo sapiens) (UniProt Q02763); conditions: at 0.1 µM
Angiopoietin-1 receptor (Homo sapiens), sequence (Q02763 whole entry): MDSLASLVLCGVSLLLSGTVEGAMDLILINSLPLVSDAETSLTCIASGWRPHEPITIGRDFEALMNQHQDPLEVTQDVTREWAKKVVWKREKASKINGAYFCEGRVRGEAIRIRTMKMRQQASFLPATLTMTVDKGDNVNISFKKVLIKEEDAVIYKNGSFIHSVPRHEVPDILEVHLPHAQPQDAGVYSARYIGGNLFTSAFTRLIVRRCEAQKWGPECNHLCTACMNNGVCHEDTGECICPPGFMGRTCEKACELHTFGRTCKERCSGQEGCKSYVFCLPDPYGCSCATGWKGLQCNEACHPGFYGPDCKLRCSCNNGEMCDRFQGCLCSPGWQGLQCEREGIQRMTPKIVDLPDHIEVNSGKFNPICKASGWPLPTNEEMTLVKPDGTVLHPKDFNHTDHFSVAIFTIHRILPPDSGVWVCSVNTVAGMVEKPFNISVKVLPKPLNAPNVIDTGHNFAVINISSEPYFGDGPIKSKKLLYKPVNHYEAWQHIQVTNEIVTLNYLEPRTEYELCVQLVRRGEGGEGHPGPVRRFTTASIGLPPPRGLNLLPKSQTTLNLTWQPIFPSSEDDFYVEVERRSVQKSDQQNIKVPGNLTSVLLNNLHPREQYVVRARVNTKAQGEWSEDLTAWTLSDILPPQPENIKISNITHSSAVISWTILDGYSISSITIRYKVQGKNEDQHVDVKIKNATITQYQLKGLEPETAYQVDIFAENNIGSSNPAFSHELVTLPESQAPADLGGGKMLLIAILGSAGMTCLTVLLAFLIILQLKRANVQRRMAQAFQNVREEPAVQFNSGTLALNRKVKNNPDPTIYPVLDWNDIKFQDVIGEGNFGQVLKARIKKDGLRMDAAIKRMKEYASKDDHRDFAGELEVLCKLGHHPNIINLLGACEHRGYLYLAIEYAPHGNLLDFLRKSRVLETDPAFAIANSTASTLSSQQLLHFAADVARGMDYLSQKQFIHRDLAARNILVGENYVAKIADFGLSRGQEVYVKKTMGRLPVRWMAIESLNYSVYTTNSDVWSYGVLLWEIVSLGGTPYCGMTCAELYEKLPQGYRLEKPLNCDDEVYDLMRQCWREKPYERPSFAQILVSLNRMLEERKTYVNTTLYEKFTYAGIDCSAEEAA

[5] = molecular target: Angiopoietin-1 receptor (Homo sapiens) (UniProt Q02763); conditions: at 1 µM
[6] = molecular target: T2, Non-receptor tyrosine-protein kinase TNK1 (Homo sapiens) (UniProt Q13470); conditions: at 0.1 µM
T2 sequence (whole entry): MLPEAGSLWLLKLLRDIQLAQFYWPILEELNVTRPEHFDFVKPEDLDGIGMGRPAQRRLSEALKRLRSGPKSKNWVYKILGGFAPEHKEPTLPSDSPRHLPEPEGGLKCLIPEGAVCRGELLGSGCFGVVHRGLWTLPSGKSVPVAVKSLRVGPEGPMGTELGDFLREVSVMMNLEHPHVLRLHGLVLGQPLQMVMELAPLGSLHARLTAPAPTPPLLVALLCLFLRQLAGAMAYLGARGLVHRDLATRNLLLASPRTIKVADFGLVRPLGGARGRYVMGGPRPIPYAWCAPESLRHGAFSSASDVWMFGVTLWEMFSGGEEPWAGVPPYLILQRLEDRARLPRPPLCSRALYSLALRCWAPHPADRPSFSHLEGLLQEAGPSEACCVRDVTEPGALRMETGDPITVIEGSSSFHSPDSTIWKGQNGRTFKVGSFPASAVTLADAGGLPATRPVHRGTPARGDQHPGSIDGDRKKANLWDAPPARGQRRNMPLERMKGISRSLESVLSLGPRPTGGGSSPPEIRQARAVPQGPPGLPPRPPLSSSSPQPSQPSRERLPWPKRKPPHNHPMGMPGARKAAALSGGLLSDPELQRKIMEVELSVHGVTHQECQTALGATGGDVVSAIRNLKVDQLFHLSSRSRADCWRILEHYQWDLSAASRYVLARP

[7] = molecular target: T2, Non-receptor tyrosine-protein kinase TNK1 (Homo sapiens); conditions: at 1 µM
[8] = molecular target: Activated CDC42 kinase 1 (Homo sapiens) (UniProt Q07912); conditions: at 0.1 µM
[9] = molecular target: Activated CDC42 kinase 1 (Homo sapiens) (UniProt Q07912); conditions: at 1 µM
[10] = molecular target: High affinity nerve growth factor receptor (Homo sapiens) (UniProt P04629); conditions: at 0.1 µM
High affinity nerve growth factor receptor (Homo sapiens), sequence (P04629 33-796 limits assumed): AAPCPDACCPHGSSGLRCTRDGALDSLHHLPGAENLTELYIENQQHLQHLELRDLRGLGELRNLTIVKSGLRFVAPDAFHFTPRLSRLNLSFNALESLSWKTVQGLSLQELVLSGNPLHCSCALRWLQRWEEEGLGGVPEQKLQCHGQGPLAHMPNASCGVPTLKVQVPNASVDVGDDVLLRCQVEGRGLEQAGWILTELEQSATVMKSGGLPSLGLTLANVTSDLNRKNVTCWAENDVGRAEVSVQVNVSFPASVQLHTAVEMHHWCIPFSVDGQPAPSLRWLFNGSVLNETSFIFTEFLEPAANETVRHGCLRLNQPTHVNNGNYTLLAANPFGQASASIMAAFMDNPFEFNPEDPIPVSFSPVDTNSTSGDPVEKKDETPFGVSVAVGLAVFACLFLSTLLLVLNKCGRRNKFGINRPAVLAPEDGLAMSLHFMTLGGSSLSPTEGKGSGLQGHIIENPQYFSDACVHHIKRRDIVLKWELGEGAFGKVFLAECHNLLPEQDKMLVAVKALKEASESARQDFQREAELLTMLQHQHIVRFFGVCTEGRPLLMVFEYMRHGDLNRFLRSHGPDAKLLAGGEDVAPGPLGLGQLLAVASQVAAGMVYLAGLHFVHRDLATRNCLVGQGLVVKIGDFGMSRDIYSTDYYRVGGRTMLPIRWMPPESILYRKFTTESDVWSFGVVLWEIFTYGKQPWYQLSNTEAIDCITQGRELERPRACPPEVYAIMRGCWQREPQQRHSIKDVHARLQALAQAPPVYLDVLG

[11] = molecular target: High affinity nerve growth factor receptor (Homo sapiens) (UniProt P04629); conditions: at 1 µM
[12] = molecular target: BDNF/NT-3 growth factors receptor (Homo sapiens) (UniProt Q16620); conditions: at 0.1 µM
BDNF/NT-3 growth factors receptor (Homo sapiens), sequence (Q16620 32-822 limits assumed): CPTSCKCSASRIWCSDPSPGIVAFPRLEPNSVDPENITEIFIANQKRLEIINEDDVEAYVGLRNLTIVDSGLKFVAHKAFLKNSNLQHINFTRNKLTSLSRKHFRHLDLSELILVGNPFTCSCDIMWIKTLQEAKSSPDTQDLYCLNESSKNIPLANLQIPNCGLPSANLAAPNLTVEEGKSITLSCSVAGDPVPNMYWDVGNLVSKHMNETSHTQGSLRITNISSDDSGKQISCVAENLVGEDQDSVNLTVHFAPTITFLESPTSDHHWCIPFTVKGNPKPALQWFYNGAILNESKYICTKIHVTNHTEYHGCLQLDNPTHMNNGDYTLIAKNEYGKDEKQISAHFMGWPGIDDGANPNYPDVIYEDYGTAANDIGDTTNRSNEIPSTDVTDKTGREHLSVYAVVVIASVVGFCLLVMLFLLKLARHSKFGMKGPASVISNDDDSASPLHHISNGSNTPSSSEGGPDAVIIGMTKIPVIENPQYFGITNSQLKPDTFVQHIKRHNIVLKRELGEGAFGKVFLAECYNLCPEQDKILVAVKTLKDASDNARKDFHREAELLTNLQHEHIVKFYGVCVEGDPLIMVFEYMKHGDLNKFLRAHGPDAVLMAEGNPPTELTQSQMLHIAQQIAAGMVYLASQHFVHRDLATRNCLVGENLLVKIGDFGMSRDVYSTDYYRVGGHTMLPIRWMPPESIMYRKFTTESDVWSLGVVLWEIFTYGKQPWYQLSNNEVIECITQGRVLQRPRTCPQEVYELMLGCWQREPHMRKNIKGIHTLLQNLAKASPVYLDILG

[13] = molecular target: BDNF/NT-3 growth factors receptor (Homo sapiens) (UniProt Q16620); conditions: at 1 µM
[14] = molecular target: NT-3 growth factor receptor (Homo sapiens) (UniProt Q16288); conditions: at 0.1 µM
NT-3 growth factor receptor (Homo sapiens), sequence (Q16288 32-839 limits assumed): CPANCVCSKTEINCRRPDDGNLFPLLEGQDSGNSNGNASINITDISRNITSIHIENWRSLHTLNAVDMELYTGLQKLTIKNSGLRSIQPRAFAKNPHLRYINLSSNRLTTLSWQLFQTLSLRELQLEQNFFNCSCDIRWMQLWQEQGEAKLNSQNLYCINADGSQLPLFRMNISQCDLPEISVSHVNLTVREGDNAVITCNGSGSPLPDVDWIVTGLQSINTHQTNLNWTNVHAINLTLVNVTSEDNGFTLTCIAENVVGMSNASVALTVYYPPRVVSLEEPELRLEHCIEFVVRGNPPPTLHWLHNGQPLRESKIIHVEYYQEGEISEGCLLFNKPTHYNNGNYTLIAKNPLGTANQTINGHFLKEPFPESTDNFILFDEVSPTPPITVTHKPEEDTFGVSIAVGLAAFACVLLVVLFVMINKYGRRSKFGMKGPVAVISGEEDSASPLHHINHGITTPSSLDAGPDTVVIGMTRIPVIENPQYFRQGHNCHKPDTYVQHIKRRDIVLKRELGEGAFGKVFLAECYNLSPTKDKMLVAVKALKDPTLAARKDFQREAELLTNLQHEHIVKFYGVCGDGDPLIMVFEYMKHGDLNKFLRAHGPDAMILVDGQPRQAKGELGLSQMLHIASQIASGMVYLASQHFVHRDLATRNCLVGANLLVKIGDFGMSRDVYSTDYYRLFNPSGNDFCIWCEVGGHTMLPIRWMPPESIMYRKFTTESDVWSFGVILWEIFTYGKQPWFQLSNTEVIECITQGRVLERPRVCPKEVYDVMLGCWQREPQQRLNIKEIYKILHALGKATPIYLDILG

[15] = molecular target: NT-3 growth factor receptor (Homo sapiens) (UniProt Q16288); conditions: at 1 µM
[16] = molecular target: T3, Tyrosine-protein kinase TXK (Homo sapiens) (UniProt P42681); conditions: at 0.1 µM
T3 sequence (whole entry): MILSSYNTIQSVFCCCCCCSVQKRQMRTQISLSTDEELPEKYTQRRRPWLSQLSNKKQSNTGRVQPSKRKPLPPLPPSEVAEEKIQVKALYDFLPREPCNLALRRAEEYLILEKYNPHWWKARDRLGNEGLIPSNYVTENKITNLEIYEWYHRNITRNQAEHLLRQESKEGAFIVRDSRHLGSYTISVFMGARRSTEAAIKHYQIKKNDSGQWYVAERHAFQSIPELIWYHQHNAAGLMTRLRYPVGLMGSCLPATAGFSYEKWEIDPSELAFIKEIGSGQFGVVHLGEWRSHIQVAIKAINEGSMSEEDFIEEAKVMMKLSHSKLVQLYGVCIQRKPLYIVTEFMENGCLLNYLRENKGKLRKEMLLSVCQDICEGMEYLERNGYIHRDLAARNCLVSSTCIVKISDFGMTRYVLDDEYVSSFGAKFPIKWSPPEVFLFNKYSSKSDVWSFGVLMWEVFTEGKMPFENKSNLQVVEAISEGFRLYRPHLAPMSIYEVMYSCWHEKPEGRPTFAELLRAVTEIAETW

[17] = molecular target: T3, Tyrosine-protein kinase TXK (Homo sapiens); conditions: at 1 µM
[18] = molecular target: Non-receptor tyrosine-protein kinase TYK2 (Homo sapiens) (UniProt P29597); conditions: at 0.1 µM;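 further: each value is a mean of the inhibition readings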
Non-receptor tyrosine-protein kinase TYK2 (Homo sapiens), sequence (P29597 whole entry): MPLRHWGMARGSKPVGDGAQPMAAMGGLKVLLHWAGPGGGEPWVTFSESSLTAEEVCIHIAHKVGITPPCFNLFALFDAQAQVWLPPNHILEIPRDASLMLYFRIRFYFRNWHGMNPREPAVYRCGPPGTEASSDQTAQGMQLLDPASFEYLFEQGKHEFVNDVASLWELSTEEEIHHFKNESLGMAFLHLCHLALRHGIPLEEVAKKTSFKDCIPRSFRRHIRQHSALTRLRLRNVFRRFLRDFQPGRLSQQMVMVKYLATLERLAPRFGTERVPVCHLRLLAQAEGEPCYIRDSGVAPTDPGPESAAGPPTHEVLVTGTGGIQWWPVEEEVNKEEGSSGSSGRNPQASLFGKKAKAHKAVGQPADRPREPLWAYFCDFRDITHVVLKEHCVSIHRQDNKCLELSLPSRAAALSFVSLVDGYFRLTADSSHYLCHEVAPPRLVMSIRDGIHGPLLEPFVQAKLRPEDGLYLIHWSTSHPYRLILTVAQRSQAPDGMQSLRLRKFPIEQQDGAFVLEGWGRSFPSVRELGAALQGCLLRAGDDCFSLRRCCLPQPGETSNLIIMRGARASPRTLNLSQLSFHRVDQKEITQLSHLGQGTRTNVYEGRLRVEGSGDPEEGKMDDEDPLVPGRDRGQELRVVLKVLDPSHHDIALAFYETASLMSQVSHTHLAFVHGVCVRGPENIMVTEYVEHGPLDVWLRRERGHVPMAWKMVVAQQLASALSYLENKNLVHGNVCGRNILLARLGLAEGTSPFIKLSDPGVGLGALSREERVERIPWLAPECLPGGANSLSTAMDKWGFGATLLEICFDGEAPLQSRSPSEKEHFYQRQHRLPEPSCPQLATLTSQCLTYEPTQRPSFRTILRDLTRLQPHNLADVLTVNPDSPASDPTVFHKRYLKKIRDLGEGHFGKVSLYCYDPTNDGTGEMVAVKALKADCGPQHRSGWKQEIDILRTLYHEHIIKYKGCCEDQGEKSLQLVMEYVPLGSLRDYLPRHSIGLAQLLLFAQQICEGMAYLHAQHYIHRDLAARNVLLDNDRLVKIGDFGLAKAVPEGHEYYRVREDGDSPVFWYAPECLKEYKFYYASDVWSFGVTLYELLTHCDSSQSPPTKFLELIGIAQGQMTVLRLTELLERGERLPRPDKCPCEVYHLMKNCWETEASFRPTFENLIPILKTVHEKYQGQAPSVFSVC

[19] = molecular target: T4, Dual specificity protein kinase TTK (Homo sapiens) (UniProt P33981); conditions: at 1 µM;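 further: reported figures are mean TTK inhibition at 1 µM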
T4 sequence (whole entry): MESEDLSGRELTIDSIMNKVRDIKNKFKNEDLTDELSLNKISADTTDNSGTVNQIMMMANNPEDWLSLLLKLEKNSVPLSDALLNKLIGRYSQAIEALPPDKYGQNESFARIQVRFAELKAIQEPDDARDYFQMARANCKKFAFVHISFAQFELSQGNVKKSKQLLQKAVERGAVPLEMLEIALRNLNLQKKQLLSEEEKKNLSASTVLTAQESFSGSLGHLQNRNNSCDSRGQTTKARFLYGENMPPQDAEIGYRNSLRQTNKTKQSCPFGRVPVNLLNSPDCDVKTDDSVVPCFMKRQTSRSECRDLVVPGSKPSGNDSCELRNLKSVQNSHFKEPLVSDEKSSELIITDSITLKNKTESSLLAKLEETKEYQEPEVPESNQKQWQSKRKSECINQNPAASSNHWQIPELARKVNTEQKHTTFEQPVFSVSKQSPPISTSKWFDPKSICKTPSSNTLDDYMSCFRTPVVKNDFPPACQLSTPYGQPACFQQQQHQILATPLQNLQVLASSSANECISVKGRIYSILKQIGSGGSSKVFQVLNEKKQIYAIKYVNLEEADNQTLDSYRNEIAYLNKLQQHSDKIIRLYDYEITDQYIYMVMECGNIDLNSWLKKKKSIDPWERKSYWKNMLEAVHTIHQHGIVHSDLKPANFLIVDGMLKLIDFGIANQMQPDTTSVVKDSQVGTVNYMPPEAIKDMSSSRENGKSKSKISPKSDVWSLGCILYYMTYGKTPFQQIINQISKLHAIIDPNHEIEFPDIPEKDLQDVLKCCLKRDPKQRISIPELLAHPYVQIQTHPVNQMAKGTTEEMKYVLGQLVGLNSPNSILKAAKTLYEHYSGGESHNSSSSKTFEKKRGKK

[20] = molecular target: T5, Aurora kinase A (Homo sapiens) (UniProt O14965); conditions: at 0.1 µM;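 further: each reported value is a mean percent inhibition of Aurora-A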
T5 sequence (whole entry): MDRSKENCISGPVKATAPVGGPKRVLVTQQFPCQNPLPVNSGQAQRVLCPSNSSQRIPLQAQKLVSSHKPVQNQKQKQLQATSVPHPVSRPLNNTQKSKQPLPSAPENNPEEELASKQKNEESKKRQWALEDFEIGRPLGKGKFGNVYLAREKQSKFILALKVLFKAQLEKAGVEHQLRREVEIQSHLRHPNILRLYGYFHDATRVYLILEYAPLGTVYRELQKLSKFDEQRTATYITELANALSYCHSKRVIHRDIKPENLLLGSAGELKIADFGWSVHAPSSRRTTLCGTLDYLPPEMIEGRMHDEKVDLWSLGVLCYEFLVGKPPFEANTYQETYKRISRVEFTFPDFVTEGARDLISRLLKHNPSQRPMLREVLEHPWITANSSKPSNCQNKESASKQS

| SMILES | inhibition [1] | inhibition [2] | inhibition [3] | inhibition [4] | inhibition [5] | inhibition [6] | inhibition [7] | inhibition [8] | inhibition [9] | inhibition [10] | inhibition [11] | inhibition [12] | inhibition [13] | inhibition [14] | inhibition [15] | inhibition [16] | inhibition [17] | inhibition [18] | inhibition [19] | inhibition [20] |
| --- | --- | --- | --- | --- | --- | --- | --- | --- | --- | --- | --- | --- | --- | --- | --- | --- | --- | --- | --- | --- |
| N#Cc1c(NC(=O)c2cccc3ccccc23)sc2c1CCCC2 | 2.16% | 2.31% | 3.43% | 2.34% | 6.02% | 1.31% | -2.02% | 0.12% | 0.56% | 3.35% | 1.26% | 2.03% | 2.36% | 2.33% | 2.63% | 2.34% | 4.42% | -0.41% | 0.69% | 2.42% |
| COc1ccc(-c2coc3ncnc(N)c23)cc1 | -0.96% | 3.6% | 5.59% | 2.58% | 7.38% | 0.94% | -4.86% | 0.34% | 1.05% | 1.6% | 2.06% | 2.05% | 1.62% | 2.53% | 2.68% | 2.99% | 6.19% | -3.01% | 11.5% | 3.09% |
| CN1CCC(C(=O)Nc2n[nH]c3nnc(-c4ccccc4)cc23)CC1 | -1.15% | 3.47% | 4.52% | 2.55% | 7% | 2.98% | 7.95% | 1.4% | 1.85% | 0.43% | 1.65% | 2.71% | 5.68% | 2.52% | 6.56% | 2.62% | 4.13% | -3.53% | 15% | 3.39% |
| Cc1nnc(-c2ccc(C)c(-c3ccc(C(=O)Nc4cccc(C#N)c4)cc3)c2)o1 | -0.57% | 4.05% | 3.86% | 3.65% | 5.45% | -0.4% | 5.43% | 0.82% | 2% | 1.28% | -1.21% | 1.33% | 3.51% | -0.42% | 3.49% | 3.37% | 4.78% | -1.14% | 6.46% | 0.8% |
| CCn1c(-c2nonc2N)nc2cnc(Oc3cccc(NC(=O)c4ccc(OCCN5CCOCC5)cc4)c3)cc21 | 1.88% | 3.35% | 5.81% | 3.75% | 6.59% | 0.95% | 5.9% | -0.31% | -0.19% | 4.32% | -0.09% | 3.18% | 0.84% | 2.85% | 2.49% | 5.3% | 5.82% | -1.13% | 10.2% | 6.07% |
| COc1ccc(COc2ccc(Cc3cnc(N)nc3N)cc2OC)cc1 | 0.65% | 1.62% | 2.91% | 2.2% | 8.78% | 0.7% | -8.3% | 2.24% | 3.64% | 32.4% | 50% | 25.7% | 75.4% | – | – | 4.15% | 4.97% | 3.75% | 3.14% | 4.1% |
| CCn1c(-c2nonc2N)nc2ccncc21 | 1.46% | 2.56% | 3.46% | 2.16% | 2.72% | 3.44% | -5.95% | -0.95% | -2.72% | 0.03% | -0.79% | -1.44% | -3.63% | -2.79% | -1.79% | 0.17% | 3.88% | 0.97% | 6.38% | 2.36% |
| CS(=O)(=O)Nc1ccc(N/C=C2\C(=O)Nc3ccccc32)cc1 | -3.83% | -2.97% | 0.17% | 0.36% | 2.36% | -2.85% | 6.96% | -0.49% | 1.32% | 5.97% | 46.7% | 11.2% | 58.6% | 14.1% | 57% | -1.93% | 1.85% | 3.51% | 18.9% | 7.34% |
